Test results from PubChem BioAssay (NCI).
About 79,000 compounds went through this panel and 15% of them were active in at least one assay; those are over-represented in the sample as a whole. Unmarked numbers belong to inactive results. The source made the active and inactive calls. No stated cut-off is given here; in the data, active means growth inhibition above about 70%; inactive means the rest.

Experiments:
[1] = NCI Yeast Anticancer Drug Screen. Data for the rad50 strain (AID 155);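 further: 0% = growth of vehicle-only cultures of the same strain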; details: S. cerevisiae rad50 strain growth inhibition, hits give high values
Outline: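 Relative growth inhibition (compound vs vehicle) was measured in yeast with a defined repair-gene alteration.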

[2] = NCI Yeast Anticancer Drug Screen. Data for the mec2-1 strain (AID 157); details: S. cerevisiae mec2-1 strain, hits give high values
Outline: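 Compounds were applied to mec2-1 yeast cells. Their growth was then compared with that of vehicle-treated cultures to give growth inhibition.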

[3] = NCI Yeast Anticancer Drug Screen. Data for the sgs1 mgt1 strain (AID 161);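 further: 0% = growth of cultures given vehicle only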; details: S. cerevisiae sgs1 mgt1 strain, hits give high values
Outline: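 Yeast cells carrying a defined DNA-repair defect were exposed to test compounds. Growth inhibition was measured relative to vehicle-treated controls.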

[4] = NCI Yeast Anticancer Drug Screen. Data for the cln2 rad14 strain (AID 165);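 further: 0% = growth equal to vehicle treated cultures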; details: S. cerevisiae cln2 rad14 strain, hits give high values
Outline: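 Strain: cln2 rad14 yeast, altered in cell cycle control and DNA damage repair. Read-out: growth inhibition vs vehicle.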

[5] = NCI Yeast Anticancer Drug Screen. Data for the bub3 strain (AID 167); details: S. cerevisiae bub3 mutant strain, hits give high values
Outline: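 Screening used yeast with an engineered genetic alteration affecting cell cycle control. Compound-exposed cultures were compared with vehicle cultures, and reduced growth was taken as inhibition.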

[6] = NCI Yeast Anticancer Drug Screen. Data for the mlh1 rad18 strain (AID 175); details: S. cerevisiae mlh1 rad18 strain growth inhibition, hits give high values
Outline: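 A repair-deficient yeast strain is exposed to test compound, and growth is scored relative to vehicle-treated controls.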

[7] = at 5.0 µM (retest, dose inferred, filed as 0.5)
[8] = at 50.0 µM (retest, dose inferred, filed as 5.0)

SMILES	growth inhibition [1, 7]	growth inhibition [1, 8]	growth inhibition ([1]; at 50.0 µM)	growth inhibition [2, 7]	growth inhibition [2, 8]	growth inhibition ([2]; at 50.0 µM)	growth inhibition [3, 7]	growth inhibition [3, 8]	growth inhibition ([3]; at 50.0 µM)	growth inhibition [4, 7]	growth inhibition [4, 8]	growth inhibition ([4]; at 50.0 µM)	growth inhibition [5, 7]	growth inhibition [5, 8]	growth inhibition ([5]; at 50.0 µM)	growth inhibition [6, 7]	growth inhibition [6, 8]	growth inhibition ([6]; at 50.0 µM)
CCOC(=O)C(C#N)NC(C)=O (stereo not given)	3%	1%	68%	0%	1%	49.3%	0%	1%	75.4% (active)	-1%	0%	3.05%	0%	-5%	69%	3%	3%	57.8%
CCn1c2ccccc2c(=O)c2c(OC)ccc(OC)c21	2%	73% (active)	77.6% (active)	4%	51%	-1.7%	0%	94% (active)	81.5% (active)	-1%	24%	49.4%	28%	75% (active)	52.6%	-1%	87% (active)	89.8% (active)
Cc1cc(N=NC(N)=S)c2ccccc2c1O	4%	22%	76.2% (active)	-3%	1%	24.9%	-5%	16%	6.7%	-2%	-23%	-22.1%	2%	15%	37.2%	-40%	-1%	53.8%
N=C(N)c1ccc(Oc2ccc(Oc3ccc(C(=N)N)cc3)cc2)cc1	43%	69%	70.8% (active)	39%	68%	83.8% (active)	59%	89% (active)	81.2% (active)	50%	80% (active)	64.6%	53%	79% (active)	65.7%	57%	90% (active)	81.5% (active)
CCN(CC)CCC(=O)OC1C(C)=CC(C)C(=O)CC(C(C)CC2CCC(O)C(OC)C2)OC(=O)C2CCCCN2C(=O)C(=O)[C@@]2(O)OC(CCC2C)CC(OC)\C(C)=C/C=C/C=C/C(C)CC(C)C(=O)C1OC (stereo not given in full)	40%	97% (active)	90.9% (active)	26%	98% (active)	93% (active)	96% (active)	96% (active)	93.4% (active)	94% (active)	95% (active)	87.7% (active)	53%	98% (active)	92.8% (active)	97% (active)	97% (active)	92.2% (active)
[Cu+2].c1ccc2n[nH]nc2c1	99% (active)	99% (active)	98.8% (active)	99% (active)	99% (active)	99.3% (active)	98% (active)	99% (active)	98.5% (active)	70% (active)	99% (active)	98.3% (active)	96% (active)	99% (active)	98.6% (active)	99% (active)	99% (active)	98.7% (active)
O=C1CSc2ccccc2-n2cccc21	5%	6%	9.55%	11%	8%	3.35%	6%	-4%	61.5%	32%	30%	-1.1%	77% (active)	77% (active)	-11.2%	5%	15%	1.95%
BrC1=CC(Br)=C2N=C(C(Br)(Br)Br)N=C3N=C(C(Br)(Br)Br)N=C1N32	27%	97% (active)	99% (active)	15%	98% (active)	99.5% (active)	20%	99% (active)	99.8% (active)	5%	97% (active)	98.2% (active)	0%	97% (active)	99.2% (active)	30%	97% (active)	99% (active)
CC1(C)CCC[C@@]2(C)C1CC[C@@]1(CO1)[C@@H]2/C=C\C(C=O)CC=O (stereo not given in full)	60%	99% (active)	92.9% (active)	36%	100% (active)	94.2% (active)	59%	100% (active)	94.5% (active)	70% (active)	100% (active)	92.7% (active)	79% (active)	100% (active)	93.3% (active)	87% (active)	99% (active)	-27.4%
CN(c1ccccc1)N(C)c1ccccc1	-1%	22%	40.6%	-3%	-1%	-3.45%	-5%	-16%	-17.4%	8%	15%	-33.2%	5%	5%	-7.8%	3%	26%	4%
